Assay outcomes (PubChem BioAssay)
KB-3-1 tox: kills parental KB-3-1 adenocarcinoma cells; KB-3-1 viability, CellTiter-Glo ATP luminescence, 72 h; Potency, µM (highest dose often 46.1 µM), hits mostly cytotoxic; hit rate 1.4% among 400,000; AID 1347075; further: potency means the concentration at half of the fitted maximal effect; on the % scale 0 is the no-effect control and ±100 the full control effect; nearly all actives have a fitted effect of over 60% in size
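Here the drug-naive KB-3-1 line serves as comparator for MDR sub-line selectivity; cells received compound titrations, 72 h at 37 °C, then CellTiter-Glo readout.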
KB-V1 cytotox: kills drug-selected multidrug resistant KB-V1 cells. KB-V1 MDR cells viability, CellTiter-Glo, 72 h. Potency, µM (doses to about 46.1 µM), hits mostly cytotoxic. hit rate 3.4% among 400,000; further: potency means the concentration at half of the fitted maximal effect; on the % scale 0 is the no-effect control and ±100 the full control effect; nearly all actives have a fitted effect of over 60% in size
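Readout: CellTiter-Glo luminescence, 10 min after addition. Cells: KB-V1 MDR subline, 72 h at 37 degrees C with compound. Analysis: corrected, normalized data fitted to concentration-effect curves.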
Giardia killer: Giardia lamblia killing; Giardia lamblia trophozoite viability; activity change, % at 7.66 µM, hits read low; hit rate 0.15% among 340,000; in the data active means activity change below about -80%; inconclusive means between about -30% and that limit;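 further: parasites exposed to compound for two days anaerobically before the ATP read; on the % scale 0 is the no-effect control and ±100 the full control effect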
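Giardia trophozoites, 100 cells per well, were exposed to compounds for 48 hrs at 37 deg C under anaerobic conditions; viability was then read as ATP content by bioluminescence after 15-30 min at room temperature.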
MCF10A rerep: DNA re-replication induction in MCF 10a cells; hit rate 2.9% among 350,000; Potency, µM (highest dose often 46.1 µM), for inactives: top-dose activity, positive = re-replication, hits mostly activators; MCF 10A DNA re-replication, Hoechst nuclear intensity, 48 h; AID 624296; further: potency means the concentration at half of the fitted maximal effect; % of control where 0% means no effect; nearly all actives have a fitted effect of over 50% in size
S-ASM inh: human S-ASM enzyme inhibition. Potency, µM (top dose mostly 57.5 µM), without a hit: at the highest dose activity change, negative = inhibition, hits mostly inhibitors. hit rate 0.006% among 340,000. placental ASM, HMU-PC fluorogenic substrate, 60 min. AID 504937. P17405; further: potency means the concentration at half of the fitted maximal effect
Target sequence (P17405 47-631 limits assumed): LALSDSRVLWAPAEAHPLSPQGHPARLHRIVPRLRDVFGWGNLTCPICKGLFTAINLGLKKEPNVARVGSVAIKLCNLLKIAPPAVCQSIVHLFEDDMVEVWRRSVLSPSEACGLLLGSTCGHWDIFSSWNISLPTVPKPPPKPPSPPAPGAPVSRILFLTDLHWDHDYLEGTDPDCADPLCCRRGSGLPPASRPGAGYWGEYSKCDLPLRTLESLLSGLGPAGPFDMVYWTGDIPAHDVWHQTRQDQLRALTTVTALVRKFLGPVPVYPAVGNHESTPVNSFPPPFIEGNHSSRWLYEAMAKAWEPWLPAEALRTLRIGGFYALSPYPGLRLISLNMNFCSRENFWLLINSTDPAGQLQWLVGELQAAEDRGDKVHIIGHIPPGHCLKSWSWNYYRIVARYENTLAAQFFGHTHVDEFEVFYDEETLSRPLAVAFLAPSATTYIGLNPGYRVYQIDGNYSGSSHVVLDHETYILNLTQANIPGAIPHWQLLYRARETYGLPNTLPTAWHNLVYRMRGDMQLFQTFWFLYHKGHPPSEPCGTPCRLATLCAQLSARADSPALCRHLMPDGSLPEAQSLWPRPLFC
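Human placenta-derived ASM enzyme was preincubated with compound for 10 minutes at room temperature, then given fluorogenic substrate HMU-PC0 (9 uM final) for 60 minutes at 37 °C; a pH 10 stop preceded fluorescence reading at Ex 386/Em 447 nm.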
SW480 rerep: induces DNA re-replication in SW480 colon adenocarcinoma cells. SW480 DNA re-replication, Hoechst DNA content imaging, 48 h. Potency, µM (top dose mostly 46.1 µM), without a hit: top-dose re-replication activation, actives largely listed as activators. hit rate 1.8% among 340,000. AID 624297; further: potency means the concentration at half of the fitted maximal effect; % of control where 0% means no effect; nearly all actives have a fitted effect of over 55% in size
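Hoechst fluorescence of nuclei (405 nm excitation, 500-530 nm emission) measured by plate-scanning imager after 48 hr compound exposure at 37 C; re-replication scored as increased number of nuclei with elevated intensity.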
* marks the source's active call; other numbers are inactive results; i = inactive; ? = inconclusive; nt = no result shown; [ ] = another dose, or the depositor's remark. Compounds with a hit are over-represented: about 6.9% of the library has one in this group of screens. Unless noted, the call rests on the fitted dose curve; in most records, active means well fitted curve in the direction sought with a large enough effect; inconclusive means small, poorly fitted or top-dose-only effect, or another doubt; inactive means no such curve, though single readings can be large; an effect the other way counts as inactive or inconclusive.

SMILES	KB-3-1 tox	KB-V1 cytotox	Giardia killer	MCF10A rerep	S-ASM inh	SW480 rerep
C=CCn1c(SCC(=O)Nc2cc(C)nn2-c2ccccc2)nnc1C1CCCCC1	i	5.8µM*	7.1	0.4%	3.1%	-2.5%
CO[C@H]1C[C@@H](O[C@@H]2[C@H](C)[C@H](O[C@@H]3O[C@@H](C)C[C@@H](N(C)C)[C@@H]3O)[C@H](C)C[C@]3(CO3)C(=O)[C@H](C)[C@H](O)[C@H](C)[C@H](C)OC(=O)[C@@H]2C)O[C@@H](C)[C@H]1O	nt	nt	nt	3.5%[20.6 µM]	nt	1.5%[20.6 µM]
Cc1cc(N2CCN(C)CC2)nc2ccc(NC(=O)CCC(=O)N3CCN(c4ccc([N+](=O)[O-])cc4)CC3)cc12	i	i	33.5	18.4µM*	-12.6%	?
Cc1ccc(CCNC(=O)CCS(=O)(=O)c2cc3c(cc2Cl)NC(=O)CO3)cc1	i	i	nt	nt	nt	nt
Cc1cc(S(=O)(=O)Nc2cccnc2)c(C)s1	i	?	-0.9	-3.3%	6.3%	-1.4%
N=C1S/C(=C\c2ccccc2F)C(=O)N1c1ccc(F)cc1	i	i	12.3	-5.9%	-2.2%	-5.8%
C=CCOc1ccc(C(=O)Nc2ccccc2C(=O)NCc2cccnc2)cc1	5.17µM*	3.66µM*	-15.1	?	2.6%	?
O=C(c1ccncc1)N(Cc1ccccc1)Cc1nc2ccccc2c(=O)[nH]1	i	i	12.1	0.4%	2.0%	0.9%
CCCCOc1ccccc1NC(=O)Cn1c(-c2cncs2)nc2ccccc21	i	i	nt	nt	nt	nt
CCOC(=O)C1(Cc2ccccc2C(F)(F)F)CCN(C2CCN(C(C)C)CC2)CC1	i	?	-6.4	18.4µM*	4.8%	-2.0%
O=C1c2c(-c3ccc(Br)cc3)noc2CCN1Cc1cn(Cc2cccnc2)nn1	?	23.1µM*	nt	nt	nt	nt
O=C(c1ccccc1)c1ccc(-c2ccc(O)cc2)cc1	?	?	3.7	23.1µM*	-11.3%	16.4µM*
CCc1c(C)c2ccc(O)c(CN3CCN(c4ccc(OC)cc4)CC3)c2oc1=O	i	?	nt	nt	nt	nt
CCOC(=O)Cc1ccc(NC(=O)Nc2nnc(N3CCCCC3C)s2)cc1 (configuration not stated)	i	i	nt	nt	nt	nt
Cc1cc[n+](CC(=O)c2ccc(F)cc2)cc1	?	i	nt	nt	nt	nt
CCc1cc(=O)oc2c(C)c(OCC(=O)N3CCC(C(=O)O)CC3)ccc12	i	?	-1.5	-30.7%	4.0%	-8.6%
O=C(Cn1ncc2c3ccccc3n(Cc3ccc(F)cc3)c2c1=O)NCCCN1CCCCC1	i	i	nt	nt	nt	nt
O=C(Nc1cccc(-c2nnc(-c3ccccc3)o2)c1)C1CC1	i	10.3µM*	-11.0	-4.0%	-3.2%	0.3%
COCCNC(=O)C(OC(=O)CC1Sc2ccccc2NC1=O)c1ccncc1 (configuration not stated)	i	i	-15.0	4.61µM*	2.2%	3.66µM*
O=C1OC(/C(=C\Nc2cc(Cl)ccc2O)[N+](=O)[O-])c2ccccc21 (configuration not stated)	i	i	-22.1	14.6µM*	-6.6%	?
COc1ccc(CN2C(=O)[C@@H]3Cc4c([nH]c5ccccc45)C(C)(C)N3C2=O)cc1	18.4µM*	?	5.9	13.9%	-8.6%	-5.9%
COc1ccc(NC(=O)CCc2nc3cccnc3n2-c2ccccc2)cc1Cl	i	i	nt	nt	nt	nt
COc1nc(N)nc(N)c1NS(=O)(=O)c1ccc(C)cc1	i	i	-3.9	-0.7%	3.1%	-6.3%
CN(c1ccccc1)S(=O)(=O)c1cccc(NC(=O)Cn2cnc3ccccc3c2=O)c1	?	23.1µM*	0.8	11.2%	-6.0%	-2.1%
Cc1ccc(S(=O)(=O)N2c3ccccc3CC2C)cc1 (configuration not stated)	i	i	3.4	?	-6.9%	?
SMILES	KB-3-1 tox	KB-V1 cytotox	Giardia killer	MCF10A rerep	S-ASM inh	SW480 rerep
Cc1cccc(CNC(=O)CCCN2C(=O)CCn3nc(-c4cccn4C)cc32)c1	i	i	nt	nt	nt	nt
CN1CCN(S(=O)(=O)c2ccc(Cc3ccc(S(=O)(=O)N4CCN(C)CC4)cc3)cc2)CC1	i	i	-2.3	20.6µM*	3.9%	9.4%
O=C(c1ccccc1F)N1CCN(Cc2cccc(Cl)c2)CC1	i	20.6µM*	5.0	-0.4%	3.8%	0.3%
COc1nc(-c2ccc(C)cc2)ccc1-c1noc(-c2cccnc2)n1	i	i	2.1	20.6µM*	4.8%	-12.9%
COc1ccc(-c2cc(C(F)(F)F)nc(NCc3ccc(Cl)cc3)n2)cc1	i	i	nt	nt	nt	nt
O=C(CCl)N1c2ccccc2Oc2ccc3ccccc3c21	i	?	3.2	18.4µM*	79.2%	5.8µM*
CC(=O)N1N=C(c2ccc(C)cc2)CC1c1ccco1 (configuration not stated)	i	i	-0.6	?	-2.2%	-10.4%
CC1CC(C)(C)NC(=S)N1CCC(=O)N1c2ccccc2CC1C (configuration not stated)	i	i	1.1	?	4.3%	-47.7%[1.84 µM]
O=C(COc1ccccc1C(=O)Nc1ccccc1)Nc1cccc(Br)c1	i	i	nt	nt	nt	nt
Cc1cc(Cl)ccc1OCC(=O)NCCOc1nc(N2CCCCC2)nc(N2CCOCC2)n1	i	4.11µM*	1.4	3.3%	-1.5%	-4.4%
CCCOc1ccc(-c2nonc2NC(=O)c2cc(OC)c(OC)c(OC)c2)cc1OCCC	i	i	nt	nt	nt	nt
Cc1ccc(Oc2nc3c(c(=O)n(Cc4ccccc4F)c(=O)n3C)n2C)cc1	i	11.6µM*	-6.2	1.9%	-8.3%	-6.7%
O=C(c1ccncc1)N1CCN(CCc2ccccc2)CC1	i	i	-16.1	18.4µM*	2.7%	?
CCOC(=O)C1=C(CSc2nc3ccccc3s2)NC(=O)NC1c1cc(C)ccc1C (configuration not stated)	i	i	1.6	?	-10.7%	18.4µM*
Cc1nnn(-c2nonc2N)c1C(=O)N/N=C/c1cccc2ccccc12	i	i	-2.0	0.9%	4.9%	?
O=C(NC(c1ccccc1)c1ccccc1)c1ccc(Br)o1	i	i	7.7	13.2%	-4.9%	?
COc1cccc(CNc2nc3c(-c4ccccc4)nnn3c3ccccc23)c1	i	?	nt	nt	nt	nt
COc1ccc(N2C(=O)CSC23C(=O)N(Cc2cccc(C(F)(F)F)c2)c2ccccc23)cc1 (configuration not stated)	i	?	nt	nt	nt	nt
Cn1c(=O)c(=O)n(C)c2cc(N3CCCCC3)c(NS(=O)(=O)c3ccc(Br)cc3)cc21	i	i	-26.5	-0.6%	-5.8%	7.31µM*
COc1ccc(Sc2ccc(-c3nc4cnccn4c3NC3CCCCC3)cc2OC)cc1	?	?	8.6	3.26µM*	i	18.4µM*
COc1ccc(CN(C)C(C)C(=O)Nc2ccc([N+](=O)[O-])cc2Cl)cc1OC (configuration not stated)	i	5.17µM*	-4.4	17.8%	-4.3%	?
